# High-throughput results deposited in PubChem BioAssay by National Center for Advancing Translational Sciences (NCATS).
# Rows were chosen to be rich in hits. Some 19% of all compounds tested hit in one or more screens of this group.
# HT1080 IDH1KD tx – qHTS for induction of synthetic lethality in tumor cells producing 2HG: qHTS for the HT-1080-IDH1KD cell line; HT-1080 IDH1 knockdown viability, ATP luminescence, 48 h; Potency, µM (titrated, usually from 46.1 µM), for the others: top-dose activity, negative = toxicity, usual class: cytotoxic; hit rate 2% among 360,000;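 note: potency is the fitted concentration of half-maximal effect; 0% = DMSO wells and -100% = cell-free medium wells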
#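 IDH1KD HT-1080 cells, 750/well, RPMI + 5% FBS; compound pinned after 2 h settling; 48 h, 37 °C; CellTiter-Glo luminescence; % activity normalised to DMSO and no-cell wells; curves fitted, classed by r2 and efficacy.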
# HT1080NT lethal – qHTS for induction of synthetic lethality in tumor cells producing 2HG: qHTS for the HT-1080-NT fibrosarcoma cell line; Potency, µM (titrated, usually from 46.1 µM), without a hit: at the top dose activity, negative = less viability, most hits filed as cytotoxic; AID 686970, 2013; hit rate 1.6% among 360,000; HT-1080-NT fibrosarcoma viability, CellTiter-Glo ATP luminescence, 48 h;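 note: NT is the 2HG producing partner of a matched IDH1 knockdown line; potency is the fitted concentration of half-maximal effect; 0% = DMSO-treated cells and -100% = media-only wells without cells; nearly all actives have a fitted effect of over 55% in size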
#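 Viability by CellTiter-Glo luminescence after 48 h compound exposure at 37C of HT-1080-NT cells (750/well, RPMI, 5% FBS). % activity scaled between DMSO wells and medium-only wells, then curve-fitted and categorized by curve class.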
# ELG1 repair inh – qHTS screen for small molecules that inhibit ELG1-dependent DNA repair in human embryonic kidney (HEK293T) cells expressing luciferase-tagged ELG1; HEK293T ELG1-luciferase reporter, luminescence, 16 h; DNA damage induced by 5-fluorouridine; Potency, µM (highest dose often 46.1 µM), inactives show top-dose activity change, negative = inhibition, actives largely listed as inhibitors; hit rate 2.3% among 330,000; AID 504467, 2011; note: potency is the fitted concentration of half-maximal effect; nearly all actives have a fitted effect of over 55% in size
#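 Step one: seed 2,000 cells per well. Step two: pin-transfer compound or DMSO alongside 5-fluorouridine. Step three: incubate 16 hr, 37 °C, 5% CO2. Step four: add ONE-Glo, wait 30 min, read luminescence.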
# TDP1 cell CPT – qHTS for Inhibitors of human tyrosyl-DNA phosphodiesterase 1 (TDP1): qHTS in cells in presence of CPT; Potency, µM (series often up to 46.2 µM), for the others: at the highest dose activity change, negative = growth inhibition, usual class: inhibitors; chicken DT40 Tdp1-/-;hTDP1 cells + 20 nM CPT, ATP luminescence, 48 h; hit rate 12% among 420,000; note: potency is the fitted concentration of half-maximal effect; nearly all actives have a fitted effect of over 55% in size
#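 Chicken DT40 Tdp1-/- cells complemented with human TDP1, 400 cells/well, exposed to compounds plus 20 nM camptothecin for at least 48 h at 37 C; viability read as ATP content by CellTiter-Glo luminescence.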
# IL1B secr inh – qHTS for Inhibitors of Inflammasome Signaling: IL-1-beta AlphaLISA Primary Screen; THP-1 LPS/ATP IL-1B secretion, AlphaLISA, 16 h; stronger effect = lower value; activity change, % at 57.5 µM; hit rate 4.7% among 360,000; in the data active = activity change below about -50%; inconclusive = mostly about -30% to -49%
#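 Secreted IL-1B measured by AlphaLISA bead assay after 16 h compound exposure of THP-1 cells; compounds (final up to 57.5 uM) added 1 h before LPS (250 ng/mL) and ATP (1.25 mM) stimulation; lower signal means less secretion.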
# DT40 TDP1 no CPT – qHTS for Inhibitors of human tyrosyl-DNA phosphodiesterase 1 (TDP1): qHTS in cells in absence of CPT; DT40 Tdp1-/- hTDP1 cells, no CPT, ATP luminescence, 48 h; Potency, µM (highest dose often 46.2 µM), for inactives: at the highest dose activity change, negative = growth inhibition, usual class: inhibitors; hit rate 15% among 420,000; AID 686978, 2013; note: potency is the fitted concentration of half-maximal effect; nearly all actives have a fitted effect of over 55% in size
#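 Readout: luminescence from CellTiter-Glo after 30 min in the dark at RT. Cells: DT40 Tdp1-/- with stable hTDP1, 400/well. Exposure: compounds alone, ≥48 hr, 37 °C.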
# Active calls of the source: *; ? = inconclusive; . = no result shown; ! = a repeat was not active; [ ] = dose if it differs, or a comment. Unless noted, calls come from the whole dose curve; as a rule, active = well fitted curve in the direction sought with a large enough effect; inconclusive = small, poorly fitted or top-dose-only effect, or another doubt; inactive = no such curve, though single readings can be large; an effect the other way counts as inactive or inconclusive. Unless noted, % is set by controls: 0 for no effect and ±100 for the full control effect.
SMILES,HT1080 IDH1KD tx,HT1080NT lethal,ELG1 repair inh,TDP1 cell CPT,IL1B secr inh,DT40 TDP1 no CPT
CS(=O)(=O)N1CCN(c2ccc([N+](=O)[O-])c(NCc3ccccc3)c2)CC1,-1.3%,-0.3%,-2.2%,?,-9.3,?
Nc1ncnc2[nH]c(=O)[nH]c12,.,.,.,-6.9%,.,16.6%
CCC(C)NC(=O)C1CCC(CNS(=O)(=O)c2ccc3c(c2)CC(C)N3C(C)=O)CC1 (centres undefined),18.4%,7.9%,2.1%,?,28.3,-8.8%
Cc1cc(=O)n2nc(N3CCCC(C(=O)NCCCN4C(C)CCCC4C)C3)sc2n1 (centres undefined),2.6%,7.7%,.,4.8%,-4.9,5.6%
CCOc1ccc(S(=O)(=O)N(CC(=O)NCc2ccncc2)c2ccc(C)cc2)cc1,-25.3%,-0.8%,-0.5%,?,41.8,?
CC(C)Oc1cccc(NC(=O)C2CCN(S(=O)(=O)Cc3ccccc3)CC2)c1,.,.,.,13µM*,.,?
COC[C@@H]1CCCN1c1ccc2c(c1)O[C@H](COCc1ccccc1)CN([C@H](C)c1ccccc1)S2(=O)=O,-2.2%,11.7%,.,?,15.7,20.6µM*
Cc1ccc(C(=O)Nn2cnnc2)cc1Cl,1.1%,-6.4%,7.1%,-6.9%,6.2,-12.1%
CCOc1ccccc1NC(=O)NCc1ccccn1,15.2%,10.1%,-0.9%,-13.8%,-13.5,0.9%
O=C(CN1CCN(S(=O)(=O)c2ccc3c(c2)OCCCO3)CC1)N1CCc2ccccc21,9.2%,-0.8%,.,?,8.8,?
COCCNC(=S)N1CCN(c2nc(-c3cccc(OC)c3)cs2)CC1,-9.3%,-12.9%,1.4%,?,17.3,?
CCN(CC)S(=O)(=O)c1cccc(C(=O)N[C@H](C(=O)Nc2nc3ccccc3s2)C(C)C)c1,-23.8%,-25.9%,13.4%,?,-21.6,14.6µM*
CCOC(=O)[C@]12CCC=C1N(Cc1cccc3ccccc13)C(=O)[C@H](CC(=O)N1CCN(C(=O)C3CC3)CC1)C2,0.4%,-1.8%,.,?,-6.9,?
Cc1ccc(S(=O)(=O)NNc2ccccc2)c(C)c1,-4.1%,-11.4%,8.7%,?,-1.5,18.4µM*
O=C(COc1ccc(F)cc1)N1CCCc2ccccc21,-2.4%,-1.5%,?,-4.9%,-7.0,?
C#CCOc1ccc(/C=C2/C(=O)ON=C2C)cc1Br,1.9%,-3.6%,7.3%,23.1µM*,-27.0,25.9µM*
Cc1ccc(C(=O)NCCNc2ccc([N+](=O)[O-])cc2C(F)(F)F)cc1,?,-28.0%,-8.7%,18.4µM*,-5.8,18.4µM*
CC(C)(C)NC(=O)c1ccc(COc2ccc(Cl)cc2Cl)o1,-20.7%,?,?,6.3%,-69.1*,?
CC1CC(C)CN(C(=O)/C=C/c2ccc(S(=O)(=O)N3CCOCC3)cc2)C1 (centres undefined),-0.8%,19.0%,0.0%,?,-9.8,?
Cc1ccn2c(Nc3ccc4c(c3)OCCO4)c(-c3ccc(C)o3)nc2c1,.,.,.,20.6µM*,.,?
COc1ccc(N2CCN(C(=O)c3ccc(CS(=O)c4cccc(Cl)c4)o3)CC2)cc1 (centres undefined),-24.6%,-17.4%,.,16.4µM*,-10.5,14.6µM*
COc1ccc(C(=O)NNC(=S)NC(=O)c2cccc([N+](=O)[O-])c2)cc1,?,-21.0%,.,?,55.7,18.4µM*
OCC1(CCOc2ccccc2)CCN(CC2=Cc3cc(Cl)ccc3OC2)CC1,18.4µM*,-22.1%,-13.6%,18.4µM*,-92.7*,20.6µM*
CCN(CC)S(=O)(=O)c1ccc(N2CCOCC2)c(NC(=O)c2nn(C(C)C)c(=O)c3ccccc23)c1,-3.7%,0.7%,.,10.3µM*,-10.5,5.17µM*
CC(=O)C1=C(C)Nc2ncnn2C1c1ccc(Br)cc1 (centres undefined),-0.4%,-1.8%,12.1%,3.3%,16.5,-3.0%
SMILES,HT1080 IDH1KD tx,HT1080NT lethal,ELG1 repair inh,TDP1 cell CPT,IL1B secr inh,DT40 TDP1 no CPT
COC(=O)[C@@H](NC(=O)C1CCCN(c2nc(C)c3ccc(C)cc3n2)C1)C(C)C (some centres undefined),.,.,.,13.8%[9.04 µM],.,?
Cc1ccc(S(=O)(=O)N2[C@H](CC(=O)c3cccc4ccccc34)OC[C@@H]2C)cc1,-29.3%,?,.,?,-2.9,?
COc1cccc(C2C3=C(CCCC3=O)Nc3[nH]n(-c4ccccc4)c(=O)c32)c1 (centres undefined),1.0%,-4.4%,-3.4%,-15.2%,6.9,?
Cn1nc(C(=O)N2CCN(c3ccc(F)cc3)CC2)c2c1-c1ccccc1SC2,.,.,.,-3.0%,.,-0.7%
CC(=O)N1c2ccc(S(=O)(=O)NCC3CCC(C(=O)Nc4cc(C)ccc4C)CC3)cc2CC1C (centres undefined),.,.,.,23.1µM*,.,18.4µM*
COCC(C)n1c(-c2ccc3c(c2)NC(=O)CO3)csc1=Nc1ccc(OC(F)F)cc1 (centres undefined),?,20.6µM*!,?,5.17µM*,-26.2,6.51µM*
Cc1cc2c(=Cc3ccc(N(C)C)cc3)c3ccccc3n2[n+]1C,4.61µM*,14.6µM*,.,0.517µM*,-1.9,0.461µM*
COC(=O)c1ccc(Cn2cc(/C=C\[N+](=O)[O-])c3ccccc32)o1,?,?,?,?,-102.4*,?
CC(C)C(NC(=O)c1ccc(C(C)(C)C)cc1)C(=O)N1CCC(C(N)=O)CC1 (centres undefined),11.3%,4.0%,6.5%,?,1.0,?
Cc1cc(OCC(=O)Nc2ccncc2)cc(C)c1Br,10.3µM*,-23.5%,?,?,-50.3*,?
